Shown are actives, neighbours in structure and some others; about 1.4% of the full set was active somewhere.
FAS-TE inh: FAS thioesterase (human) inhibition; recombinant FAS-TE, OMFH fluorogenic substrate, fluorescence endpoint; actives 0.67% (n = 360,000); P49327; inhibition, % at 15 µM;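 active = compounds whose normalised, plate-corrected inhibition of enzyme fluorescence in the single-dose primary screen is 50% or more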
APOBEC3A inh: blocks human APOBEC3A ssDNA deamination | AID 493011 | recombinant A3A, FAM/TAMRA ssDNA deamination fluorescence | actives 0.41% (n = 330,000) | inhibition, % at 20 µM;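 active = at least 40% inhibition at 20 µM here, with at most 30% in a related deaminase screen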
GC-B act: GC-B (human) receptor activation. activation, % at 10 µM. actives 0.11% (n = 370,000). AID 1920062. HEK293-GC-B cells, CNP EC30, cGMP TR-FRET; 0% at EC30 CNP, 100% saturating CNP;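 active = activation at 10 µM reaching about 35% in either raw or pattern-adjusted values, limit read from the data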
NPR1 activator: GC-A (human) enzyme activation; P16066; actives 0.14% (n = 370,000); HEK293 GC-A cells, cGMP TR-FRET, EC30 ANP; 0% at EC30 ANP, 100% saturating ANP; activation, % at 10 µM; AID 1671463; in the data active = activation above about 40%
APOBEC3G inh: APOBEC3G (human) deaminase inhibition; actives 0.28% (n = 330,000); inhibition, % at 20 µM; Q9HC16; recombinant A3G, ssDNA deamination FAM/TAMRA fluorescence;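 active = inhibition of at least 40% at 20 µM, with no more than 30% in the related APOBEC3A deaminase screen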
FAS-TE inh conf: FAS thioesterase (human) inhibition, confirmation. actives 45% (n = 2,300). inhibition, % at 15 µM. shares compounds with FAS-TE inh. recombinant FAS-TE, OMFH fluorogenic substrate, fluorescence;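 active = compounds inhibiting the enzyme by at least 50% at 15 µM in any one of the replicates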
Hits are given with their value; n = inactive; x = no result given.

SMILES	FAS-TE inh	APOBEC3A inh	GC-B act	NPR1 activator	APOBEC3G inh	FAS-TE inh conf
COC(=O)[C@]12C[C@H](CC(=O)NCc3cccc(C(F)(F)F)c3)C(=O)N(Cc3cccc4ccccc34)C1=C[C@H](C(C)(C)C)O[C@@H]2C	x	x	n	n	x	x
COc1ccccc1N1CCN(C(=O)CCCn2c(=S)[nH]c3ccccc3c2=O)CC1	53	x	n	n	x	n
CCN(CC)CCN(C(=O)c1ccc(S(=O)(=O)N2CCCCC2)cc1)c1nc2cc3c(cc2s1)OCO3	52.6	n	x	x	n	n
C[C@@H](NC(=O)c1[nH]cnc1C(=O)Nc1ccc(Cl)cc1)c1ccccc1	64	n	n	n	n	63
O=C(O)c1cccc(Nc2nc(-c3ccc([N+](=O)[O-])cc3)nc3ccccc23)c1	n	n	n	n	n	x
Cc1cc(Br)ccc1NC(=O)CN(C)C(=O)c1ccc(-n2cncn2)c([N+](=O)[O-])c1	n	n	n	n	n	x
O=C(CCNC(=O)c1ccc([N+](=O)[O-])cc1)NC1CCCCCC1	63	n	n	n	n	70
C[C@H]1C(=O)N2[C@@H](C[C@]3(c4c[nH]c5ccccc45)c4ccccc4N(S(=O)(=O)c4ccccc4)[C@H]23)C(=O)N1C	x	x	n	n	x	x
COc1ccc(NC(=O)O[C@@H](C)[C@@H]2CN3CCc4c([nH]c5ccc(-c6ccc(OC)cc6)cc45)[C@@H]3C[C@@H]2N(C)C(=O)Nc2ccc(OC)cc2)cc1	54	x	n	n	x	n
CN(Cc1ccccc1)C(=O)COC(=O)c1cc(Cl)nc(Cl)c1	51	n	n	n	n	64
Cc1ccc2c(c1)NC(=O)[C@@]1(C)[C@@H](c3ccccc3)[C@H]3COc4ccccc4[C@@H]3N1C2=O	68	n	n	n	n	n
Cc1nc2ccc([N+](=O)[O-])cc2c(=O)n1Cc1ccc([N+](=O)[O-])cc1	59	n	n	n	n	63
CCCOc1ccc(/C=C2/C(=O)ON=C2C)cc1OCC	n	n	n	n	n	x
O=c1c2sc3nc(N4CCOCC4)c4c(c3c2ncn1CCc1ccccc1)CCCC4	n	n	n	n	n	x
CN(C)CCC(=O)c1ccc2c(c1)OCO2	n	n	n	n	n	x
Cc1ccc(CN2CC(=O)N3[C@H]4c5ccccc5OC[C@@H]4[C@H](c4ccccc4)[C@]3(C)C2=O)cc1	51	n	n	n	n	n
COC(=O)c1cc2c(c3c4cc(OC)ccc4n(S(=O)(=O)c4ccc(F)cc4)c13)C(=O)N(Cc1ccccc1)C2	x	x	n	n	x	x
CO[C@H]([C@H](C)/C=C/N(C)C=O)[C@@H](C)C(=O)CC[C@H](C)[C@H](O)[C@H](C)[C@H]1OC(=O)/C=C/C(C)=C/C[C@H](O)C[C@@H]2C=CC[C@@H](C[C@H](OC)[C@@]3(CO3)[C@@H](OC)C[C@@H](OC)[C@@H]1C)O2	x	x	n	n	x	x
COc1ccc(C(C)=NNc2ccc([N+](=O)[O-])cc2S(=O)(=O)Nc2ccccc2C(=O)O)c(OC)c1	71	n	n	n	n	68
Cc1ccc(NC(=S)NNC(=O)CSc2nnc(SCc3cccc4ccccc34)s2)cc1	x	x	n	n	x	x
CC(=O)NCCn1c(SCc2cccc([N+](=O)[O-])c2)nc2ccccc2c1=O	53.1	n	n	n	n	n
COc1ccccc1N1CN(S(=O)(=O)c2ccc(C)cc2)c2nc3ccccc3nc21	57	n	n	n	n	n
Cc1ccc(S(=O)(=O)N2CCOCC2)cc1C(=O)OCC(=O)c1c(N)n(C)c(=O)n(C)c1=O	n	n	n	n	n	x
CCN(CC(=O)NCc1cccs1)S(=O)(=O)c1ccc([N+](=O)[O-])cc1	51.5	n	n	n	n	52.4
NC(=O)[C@H]1CC2(CC(c3cccc(NC(=O)COc4ccc(Cl)cc4)c3)=NO2)CN1C(=O)CC(c1ccccc1)c1ccccc1 (stereo partly drawn)	64	n	n	n	n	n
SMILES	FAS-TE inh	APOBEC3A inh	GC-B act	NPR1 activator	APOBEC3G inh	FAS-TE inh conf
CC1=CC(=C(C#N)C#N)c2ccccc2N1C	61.1	n	n	n	n	n
CCN=C1NC(CCc2ccccc2)C(C(=O)OC)=C(C)N1Cc1ccccc1C(F)(F)F (stereo not drawn)	x	x	n	n	x	x
Cc1ccc(S(=O)(=O)N(C)C)cc1-n1c(SCC(=O)Nc2ccccc2)nc2ccccc2c1=O	52	n	n	n	n	n
CCN(c1ccccc1)S(=O)(=O)c1cccc(C(=O)OCc2nc3sc(C)c(C)c3c(=O)[nH]2)c1	51.6	n	n	n	n	n
Cc1ccc(S(=O)(=O)N(C)C)cc1-n1c(SCC(=O)Nc2ccc(F)cc2)nc2ccccc2c1=O	54	n	n	n	n	n
CCc1ccc(NS(=O)(=O)c2cc3c(cc2C)n(C)c(=O)c(=O)n3C)cc1	74	n	n	n	n	83
CCC[N+]1(CC#CC(O)(c2ccccc2)C2CCCCC2)CCCCC1 (stereo not drawn)	n	n	n	n	n	x
O=C(/C=C/c1cccc([N+](=O)[O-])c1)N1CCN(c2ccc(F)cc2)CC1	79.7	n	n	n	n	80.5
NC(=O)c1ncn([C@@H]2O[C@H](C(=O)N[C@H](Cc3c[nH]c4ccccc34)C(=O)N3CCN(C(=O)C4CC4)CC3)[C@@H](O)[C@H]2O)n1	x	x	n	n	x	x
C=CCN1C(C(=O)OC)CN(Cc2cn(CCC3OCCO3)nn2)CCS1(=O)=O (stereo not drawn)	x	x	n	n	x	x
C[C@@H]1COc2cc(F)ccc2S(=O)(=O)N1C	x	x	n	n	x	x
CCC(=O)OCCNc1cc(Sc2nc3ccccc3[nH]2)c2nonc2c1[N+](=O)[O-]	80	x	n	43	x	83
O=C(CN1CCN(c2ccc([N+](=O)[O-])cc2)CC1)c1ccccc1	n	n	n	n	n	x
O=[N+]([O-])c1ccc(O)c(/C=N/Nc2ncnc3c2cnn3-c2ccccc2)c1	56	n	n	n	n	n
Cc1ccc(-n2cnc3c(sc4nc(N5CCOCC5)c5c(c43)CCCC5)c2=O)cc1	n	n	n	n	n	x
Nc1[nH]c(C(=O)c2ccccc2)c(-c2ccc(F)cc2)c1C(=O)c1c[nH]c2ccccc12	x	x	n	n	x	x
COc1ccc(C(=O)N/C(=C\c2cn(S(=O)(=O)N(C)C)c3ccccc23)C(=O)NC(C)C)cc1	65	n	n	n	n	n
CN(C(=O)COC(=O)c1cc([N+](=O)[O-])ccc1N1CCCC1)C1CCS(=O)(=O)C1 (stereo not drawn)	n	n	n	n	n	x
C[C@]12C(=O)N(c3ccccc3)C(=O)N1[C@H]1c3ccccc3OC[C@@H]1[C@H]2c1ccccc1	79	n	n	n	n	n
CCN1C(=O)[C@@H]2[C@@H](c3ccc(-c4ccc5c(c4)OCO5)c(OC)c3)N3CCCC[C@@]3(C(=O)OC)[C@@H]2C1=O	53	n	n	n	n	n

Screening results: PubChem BioAssay, Sanford-Burnham Center for Chemical Genomics
